FECH inh – blocks human mitochondrial ferrochelatase activity; actives 3.3% (n = 20,000); P22830; purified FECH, Ni-mesoporphyrin absorbance 550 nm; calls only at 10 µM (by protocol);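 active = enzyme reaction rate more than 3 SD below the solvent-only control wells on the same plate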;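 also: lower slope than DMSO wells means FECH inhibition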
Target sequence (P22830 whole entry, looked up): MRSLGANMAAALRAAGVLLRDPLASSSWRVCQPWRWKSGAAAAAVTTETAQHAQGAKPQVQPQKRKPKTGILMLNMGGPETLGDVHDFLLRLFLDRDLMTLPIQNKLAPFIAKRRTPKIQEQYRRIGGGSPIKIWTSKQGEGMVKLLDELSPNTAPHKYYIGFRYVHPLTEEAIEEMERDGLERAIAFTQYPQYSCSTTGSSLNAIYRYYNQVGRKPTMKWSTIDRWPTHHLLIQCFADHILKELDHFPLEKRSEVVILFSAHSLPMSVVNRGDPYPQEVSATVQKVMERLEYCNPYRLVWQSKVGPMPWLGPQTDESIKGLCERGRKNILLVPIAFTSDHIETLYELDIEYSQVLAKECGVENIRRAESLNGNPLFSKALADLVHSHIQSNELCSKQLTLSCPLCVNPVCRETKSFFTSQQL
* hit, by the source's call; i = inactive; + = active, no number. This excerpt belongs to a sample that is enriched for hits.

SMILES | FECH inh
Cc1ccc(NC(=O)C2CCCCC2)cc1OCc1cc(=O)n2cccc(C)c2n1 | +
COc1ccc(CC(=O)Nc2ccccc2Sc2c(C)c(C)nc3nc(-c4ccccc4)nn23)cc1 | i
CCCc1nnc2sc(-c3c(C)nc4ccccn34)nn12 | i
Cc1ccc(C(C)NC(=O)CN2CCC(OCc3cccnc3)CC2)cc1 (centres undefined) | i
Cc1cccc(Cn2c(CNS(=O)(=O)c3ccccc3)nc3cccnc32)c1 | +
COc1ccc(S(=O)(=O)NCCn2c(-c3ccc(C)cc3)nc3cccnc32)cc1 | i
COc1ccc(C(=O)N(Cc2nc3nc(C)cc(C)n3n2)c2ccccc2)cc1 | i
CCC(C(=O)Nc1ccc(Nc2nc(C)cc(N(C)C)n2)cc1)c1ccccc1 (centres undefined) | +
CO[C@H]1COC[C@@H]1NCC(=O)Nc1cccc(F)c1C | i
Cc1cccc(OCC(=O)Nc2cc(N3CCCS3(=O)=O)ccc2C)c1 | +
CCOc1ccccc1NCc1cc(=O)n2[nH]c(NCc3ccc(F)cc3)nc2n1 | i
Cc1ccccc1SCC(=O)N1CCNCC1C(=O)NC1CC1 (centres undefined) | i
Cc1cccc(-n2cc(CN(C)C(=O)c3cc(C)nc(C)n3)cn2)c1 | i
CCc1ccccc1NCc1cc(=O)n2[nH]c(NCc3ccccc3)nc2n1 | i
CCCc1cc(Sc2ccc(NC(C)=O)cc2)n2ncnc2n1 | i
CC(C)Cn1c(-c2c(-c3ccccc3)ncn2CCC(N)=O)nc2ccccc21 | i
CC(=O)Nc1ccc(S(=O)(=O)NCc2nc3cccnc3n2C)cc1 | i
CN1CC(NC(=O)c2cc(C3CC3)[nH]n2)c2sccc2S1(=O)=O (centres undefined) | i
O=C(CN1c2ccc(F)cc2-c2ccccc2S1(=O)=O)NC(c1ccccc1)c1ccccc1 | i
CCOc1ccc(NC(=O)CN2CCCN(Cc3ccc(OC)cc3)S2(=O)=O)cc1 | i
CNC(=O)C1CCC(Cn2c(=O)c3sccc3n(CC(=O)NCCCc3ccccc3)c2=O)CC1 (centres undefined) | i
CCc1c(C)nc2ncnn2c1Sc1ccc(NS(=O)(=O)c2cc(C)cc(C)c2C)cc1 | i
CNC(=O)[C@@H]1C[C@@H](N)CN1C(=O)CN1CCC(c2ccccc2)CC1 | i
Cc1ccccc1S(=O)(=O)NCc1nc2cccnc2n1Cc1ccccc1Cl | i
CCN1CCN(c2cc3n(c(=O)n2)CCc2cc(OC)c(OC)cc2-3)CC1 | i
SMILES | FECH inh
O=c1cc(CNc2ccccc2)nc2nc(NCc3ccccc3)[nH]n12 | i
CC(C)CCNC(=O)C1CCN(c2ccc(-c3ccccc3)nn2)CC1 | i
COc1ccc(S(=O)(=O)NCc2nc3cccnc3n2C2CC2)cc1 | +
CC(C)c1cc(C(=O)N(C)CC2CCN(c3ccccc3)C2)no1 (centres undefined) | i
Cc1ccn2c(=O)cc(COc3cccc(NC(=O)COc4ccccc4)c3)nc2c1 | i
Cc1cc(C)cc(Nc2nc(NCC3CCCO3)nc3c2cnn3-c2ccccc2)c1 (centres undefined) | i
Cc1ccc(-n2c(CN3CCN(S(=O)(=O)c4ccc(Cl)s4)CC3)nc3cccnc32)cc1 | i
Cc1ncsc1CCC(=O)N1[C@@H]2CC[C@H]1CNC(=O)C2 | i
CCc1c(C)nc2ncnn2c1Sc1ccccc1NC(=O)c1cccc(C)c1 | i
CCOC(=O)CCc1c(C)nc2nc(CNc3ccc(Cl)cc3)[nH]n2c1=O | +
Cc1ccc(C2=CC(c3ccc(C)cc3)n3nc(NC(=O)c4cccc(Cl)c4)nc3N2)cc1 (centres undefined) | +
COc1ccccc1NC(=O)CN1CCN(Cc2ccc(F)cc2Cl)S1(=O)=O | i
CC(=O)Nc1ccc(S(=O)(=O)Nc2nc3n(n2)C(c2ccc(F)cc2)C=C(c2ccc(Cl)cc2)N3)cc1 (centres undefined) | i
O=C(CN1CCN(Cc2ccc(F)cc2Cl)S1(=O)=O)Nc1ccc(F)c(Cl)c1 | i
Cc1cc(=O)[nH]c(NCCn2cc(C(C)c3ccccc3)nn2)n1 (centres undefined) | i
NC(=O)COc1ccccc1-c1[nH]cnc1-c1ccccc1 | i
CC(C)CN(Cc1ccco1)C(=O)c1cn(CC2CCCNC2)nn1 (centres undefined) | i
Cc1cc(C)n(C2CN(C(=O)c3ccc(C#CC(C)(C)O)o3)C2)n1 | i
Cc1ccc(C)c(CN2CC(=O)N(Cc3ccc(Cl)cc3)c3ccccc3S2(=O)=O)c1 | +
COc1ccc(N2C(=O)CCS2(=O)=O)cc1S(=O)(=O)N1CCN(Cc2ccccc2)CC1 | i
CC(=O)N(CC1=CCCN(Cc2c[nH]c(=O)[nH]c2=O)C1)C(C)C | i
CCN1C(SCC(=O)Nc2cc(Cl)ccc2C)=NS(=O)(=O)c2ccccc21 | i
C=CCNc1nc(Nc2cccc(F)c2)c2cnn(-c3ccccc3)c2n1 | i
Cc1cccc(-c2cc(N3CCN(S(=O)(=O)c4c(C)noc4C)CC3)ncn2)c1 | i
COc1ccc(NCc2nc3nc(C)c(Cc4ccc(Cl)cc4)c(=O)n3[nH]2)cc1 | +
COc1ccc(OCc2nc(C(=O)N3CCNCC3c3ccccc3)co2)cc1 (centres undefined) | i
Cc1ccc2c(c1)NC(=O)C2CC(=O)NCCN1CCCOC1=O (centres undefined) | i
CCN(CC)C1CCN(C(=O)CCC(=O)NC2CCCCCCC2)C1 (centres undefined) | +
O=C(NCC(=O)N1CCC(c2nc(-c3ccccc3)no2)CC1)c1ccccc1 | i

Source: PubChem BioAssay (Corson Lab, School of Medicine, Indiana University)
